Screening results as filed in PubChem.
SMN2 splice up: increases expression of the SMN2 splice variant; hit rate 2.8% among 210,000; AID 1458; Potency, µM (top dose mostly 46.1 µM), without a hit: at the top dose activity change, positive = activation, hits mostly activators; HEK293 SMN2-luciferase splicing reporter, luminescence, 30-36 h; note: % of control where 0% means no effect; nearly all actives have a fitted effect of over 55% in size
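HEK293 cells carry an SMN2 minigene-luciferase reporter in which exon 7 inclusion puts luciferase in frame. Cells were seeded at 2000 cells/well, attached for 10-12 hours, then exposed to compounds for 30-36 hours at 37C before ONE-Glo luminescence.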
ELG1 repair inh: inhibitors of ELG1-dependent DNA repair in HEK293T cells. HEK293T ELG1-luciferase reporter, luminescence, 16 h; DNA damage induced by 5-fluorouridine. Potency, µM (top dose mostly 46.1 µM), without a hit: at the highest dose activity change, negative = inhibition, most hits filed as inhibitors. hit rate 2.3% among 330,000; note: % is set by controls: 0 for no effect and ±100 for the full control effect; nearly all actives have a fitted effect of over 55% in size
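Cells (2,000 per well) received 5-fluorouridine plus test compound or DMSO and were incubated 16 hr at 37 °C, 5% CO2. Luciferase activity was read by luminescence 30 min after ONE-Glo addition; signal suppression marked inhibition of damage-induced ELG1 function.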
Rab9 promoter act: activates the Rab9 promoter. hit rate 2.8% among 320,000. Huh7 Rab9 promoter-luciferase reporter, luminescence, 24 h. Potency, µM (series often up to 9.22 µM), inactives show top-dose activation, negative = inhibition, most hits filed as activators. AID 485297; note: % of control where 0% means no effect; nearly all actives have a fitted effect of over 60% in size
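Luminescence from Amplite-detected luciferase (10 minutes, ambient) reports Rab9 promoter activation. Before that, stable Rab9-luciferase Huh7 cells (1500/well, reduced-serum OP-MEM I plus 10% FBS) were exposed to compound for 24 hours at 37C.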
ELG1 genotox: induces genotoxicity in HEK293T cells with luciferase-tagged ELG1. HEK293T ELG1-luciferase reporter, luminescence, 16 h. Potency, µM (top dose mostly 46 µM), inactives show top-dose activity change, positive = activation, most hits filed as activators. hit rate 1.3% among 330,000; note: % of control where 0% means no effect; nearly all actives have a fitted effect of over 60% in size
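HEK293T cells expressing luciferase-tagged ELG1 were exposed to compound or DMSO vehicle for 16 hr at 37 °C and 5% CO2. Luciferase activity was then measured with ONE-Glo after 30 min at room temperature.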
NPC1 prom act: activates the NPC1 promoter; hit rate 2.4% among 320,000; Huh7 NPC1 promoter luciferase reporter, 24 h; Potency, µM (top dose mostly 9.22 µM), without a hit: at the top dose activation, most hits filed as activators; note: % of control where 0% means no effect; nearly all actives have a fitted effect of over 60% in size
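Luciferase expression driven by the NPC1 promoter was measured in stably transfected Huh7 cells after a 24 h compound incubation, using a luciferase reagent and a luminescence read.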
FLuc modulator: counter-screen for miR-21 project: firefly luciferase inhibitors or activators. Potency, µM (titrated, usually from 57.5 µM), for inactives: at the highest dose activity change, negative = inhibition, usual class: inhibitors. purified FLuc, Km substrates, luminescence inhibition. hit rate 6.9% among 360,000;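 note: plate controls were vehicle for no effect and reference inhibitor for full effect; nearly all actives have a fitted effect of over 55% in size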
Target sequence (P08659 whole entry, looked up): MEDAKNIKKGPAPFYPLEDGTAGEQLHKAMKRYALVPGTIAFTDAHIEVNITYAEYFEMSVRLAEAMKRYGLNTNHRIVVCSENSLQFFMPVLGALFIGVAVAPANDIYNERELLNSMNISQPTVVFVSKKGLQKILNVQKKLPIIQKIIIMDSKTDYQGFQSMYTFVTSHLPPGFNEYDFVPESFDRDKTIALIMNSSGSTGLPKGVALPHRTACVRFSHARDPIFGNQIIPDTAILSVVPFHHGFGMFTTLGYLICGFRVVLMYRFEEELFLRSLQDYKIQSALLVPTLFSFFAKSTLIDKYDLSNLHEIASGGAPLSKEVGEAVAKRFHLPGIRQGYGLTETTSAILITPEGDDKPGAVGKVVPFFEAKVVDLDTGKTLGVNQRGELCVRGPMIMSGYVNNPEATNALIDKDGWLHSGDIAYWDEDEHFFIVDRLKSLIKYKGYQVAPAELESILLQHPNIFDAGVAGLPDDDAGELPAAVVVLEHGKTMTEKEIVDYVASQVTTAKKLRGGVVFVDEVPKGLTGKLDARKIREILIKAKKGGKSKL
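Purified P. pyralis luciferase (10nM final) with 10uM D-luciferin and 10uM ATP (Km levels) in 50mM Tris acetate pH 7.5, 10mM Mg acetate, 0.01% Tween-20, 0.05% BSA; qHTS 6-point titration, ~60 µM downward; luminescence read.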
* hit, by the source's call; ? = inconclusive; / = no result shown; [ ] = another dose, or the depositor's remark. This is a sample that favours compounds with a hit; in the whole collection about 9.4% have one here. Calls come from the whole dose curve; as a rule, active = well fitted curve in the direction sought with a large enough effect; inconclusive = small, poorly fitted or top-dose-only effect, or another doubt; inactive = no such curve, though single readings can be large; an effect the other way counts as inactive or inconclusive. Potency is the fitted concentration of half-maximal effect.

SMILES | SMN2 splice up | ELG1 repair inh | Rab9 promoter act | ELG1 genotox | NPC1 prom act | FLuc modulator
CCc1nn2c(-c3ccccc3OC)ccnc2c1-c1ccccc1 | -26% | / | / | / | / | -16%
COc1ccc(-c2csc(NC(=O)CSc3nc(C)nc4sc(C(=O)O)c(C)c34)n2)cc1 | / | -5% | -3% | 1% | -2% | 27µM*
CCOC(=O)c1nn(-c2ccc3c(c2)CCN3C(C)=O)cc1O | 10µM* | ? | 2.2µM* | 1.6µM* | 1.6µM* | 3.8µM*
CCOc1ccc(-c2nc(-c3ccccc3C)no2)cc1 | 1.6µM* | ? | 0.45µM* | 0.73µM* | 0.63µM* | 1.1µM*
Cc1ccc2[nH]c(=O)c(CN(Cc3ccco3)C(=O)c3ccncc3)cc2c1 | -10% | ? | -8% | -2% | -21% | 3%
CCn1cc(C(=O)Nc2ccccc2C(=O)OC)c(=O)c2ccc(C)nc21 | 11µM* | ? | 1.1µM* | ? | 0.56µM* | 3.4µM*
Cc1nc2cc(-c3ccc(F)cc3)[nH]n2c(=O)c1C | / | ? | ? | 16µM* | 2µM* | 8.5µM*
O=[N+]([O-])c1ccccc1S(=O)(=O)Nc1cccc(-c2ccc(N3CCOCC3)nn2)c1 | / | ? | ? | ? | 25% | 2.7µM*
COc1ccc(C(=O)NNc2ccccc2)cc1OC | -25% | 2% | -3% | 9% | -5% | -1%
Cc1ccc(C)c(NC(=O)CCCN2C(=O)C(c3ccccc3)Oc3cccnc32)c1 (stereo not drawn) | / | / | / | / | / | -3%
CC1CN(C(=O)CSc2nc(-c3ccc(F)cc3)cs2)CC(C)O1 (stereo not drawn) | -46% | 8% | 0% | -2% | -1% | -3%
O=C(Nc1ccc(-n2cnnn2)cc1)c1cn2ccccc2n1 | / | -10% | 1.6µM* | ? | 1.6µM* | ?
CC(C)(C)c1csc(NC(=O)Cc2cccs2)n1 | -25% | -13% | 16% | 6% | 0% | 15µM*
CC(Oc1ccccc1)C(=O)Nc1cccc(-c2nc3ccccc3[nH]2)c1 (stereo not drawn) | / | -18% | 0% | -5% | 0% | 12µM*
COc1ccc(NC(=S)Nc2ccc(N(C)C(C)=O)cc2)cc1 | -5% | 5% | 5% | 0% | 1% | -3%
Clc1ncccc1-c1nc2ccccc2s1 | / | ? | -2% | ? | 26% | 15µM*
Cc1cccc(C(=O)Nc2ccc(O)cc2)c1 | 27% | ? | ? | 27% | ? | ?
CC1CCc2nc3sc4c(c3c(N)c2C1)CCCC4 (stereo not drawn) | ? | ? | 25% | 3% | ? | 3.8µM*
Cc1ccc(-n2[nH]c(C)c(C=Nc3ccc4[nH]c(=O)[nH]c4c3)c2=O)cc1 | -11% | -25% | 1% | -17% | 1% | ?
O=C(Cc1cccs1)Nc1cccc([N+](=O)[O-])c1 | -4% | 18% | 24% | -3% | -1% | -12%
NNc1nc(-c2ccccc2Cl)nc2ccccc12 | / | -11% | 13% | 4% | 9% | -20%
COc1ccc(S(=O)(=O)NCc2ccc3c(c2)CCN3C(=O)c2ccccc2)cc1OC | / | / | / | / | / | -2%
O=[N+]([O-])c1ccc(Oc2ccc(OCc3ccccc3)cc2)nc1 | / | -24% | -3% | -2% | -6% | -5%
O=C(NCCCN1CCOCC1)c1sc2cc(F)ccc2c1Cl | 13% | ? | ? | 15% | 9% | ?
C=CCc1c(C)nc(C)nc1N/N=C/c1ccccc1 | -2% | -11% | -4% | 3% | 0% | 4%
SMILES | SMN2 splice up | ELG1 repair inh | Rab9 promoter act | ELG1 genotox | NPC1 prom act | FLuc modulator
Cc1c(C(=O)NCC2CCCO2)oc2ccc3c(c12)C(=O)CC(C)(C)O3 (stereo not drawn) | / | ? | 2.5µM* | ? | ? | 2.7µM*
Cc1nn(-c2ccccc2)c(-n2cccc2)c1C(=O)N1CCN(c2ccccc2)CC1 | -7% | / | / | / | / | 2%
Cc1oc(-c2ccc(C(=O)Nc3ccccc3F)cc2)nc1COc1ccccc1 | / | / | / | / | / | 0%
Clc1cc(Cl)cc(Nc2ncnc(-n3cccc3)n2)c1 | / | -18% | -6% | -1% | 23% | -4%
CCc1nnc(NC(=O)CSc2ccc(-c3cccs3)nn2)s1 | -5% | -2% | 2% | -14% | 0% | 11µM*
CC(=O)c1ccc(N2CCN(C(=O)c3cc(-c4cccnc4)nc4ccc(Br)cc34)CC2)cc1 | -19% | 16µM* | 0% | -9% | 2% | 11µM*
Cc1ccc(CNCc2ccc3c(c2)n(C)c(=O)n3C)cc1 | / | / | / | / | / | -1%
CN1CCN(Cc2nc3cccc4c3c([n+]2[O-])-c2ccccc2-4)CC1 | 1%[9.22 µM] | / | / | / | / | /
COc1ccc(-c2ccc(SCC(=O)NCc3ccco3)nn2)cc1OC | 3% | 29% | 3% | 6% | 6% | 21µM*
O=c1c2ccccc2nc(/C=C/c2ccccc2)n1CCCO | / | -28% | -2% | -1% | -5% | -15%
O=C(Nc1cccc(F)c1)c1ccc(-c2ccccc2Cl)o1 | 11µM* | ? | -2% | ? | -2% | 9.5µM*
Cc1ccc(NC(=O)N2CCN(Cc3nc4ccc(C)cc4o3)CC2)c(Cl)c1 | / | / | / | / | / | -9%
Cc1nc(-c2cccc(NC(=O)COc3ccc(Cl)cc3)c2)cs1 | / | -1% | -1% | -18% | 3% | 13µM*
O=C(CSc1nc2c([nH]c3ccccc32)c(=O)n1-c1ccccc1)N1CCCC1 | / | / | / | / | / | 1%
CC(C)c1cc(C(=O)NCCc2ccccc2)no1 | / | ? | 2.2µM* | ? | 3.2µM* | 17µM*
COc1cccc(C(=O)/C=C/Nc2ccc(NC(C)=O)cc2)c1 | 13µM* | ? | 4µM* | ? | ? | 9.5µM*
Cc1c(C(C)NC(=O)c2cc(COc3cccc4cnccc34)on2)cnn1C (stereo not drawn) | / | 3.7µM* | -24% | -9%[9.26 µM] | -19% | -9%
COc1cccc2c1C(=O)O/C2=C/c1ccc2c(c1)OCO2 | ? | ? | ? | ? | ? | 0.11µM*
CN(C)S(=O)(=O)c1ccc2c(c1)N(CC(=O)NCc1cccc(Br)c1)C(=O)CS2 | / | / | / | / | / | -1%
CCN1CCc2nc(NC(=O)c3ccccc3)sc2C1 | 10% | / | / | / | / | 7.6µM*
COc1cc2c(cc1OC)-c1c(oc3cc(O)cc(O)c3c1=O)CO2 | -33% | / | / | / | / | /
CCOC(=O)c1c(C)[nH]c(C)c1C(=O)CSc1nnc(-c2ccco2)n1Cc1ccccc1 | 35µM* | ? | -2% | -30% | 9% | -1%
